Screening data as filed in PubChem.
Most compounds without a hit are left out; they make up all but 2% or so of the library.
NadD inh = blocks S. aureus nicotinate mononucleotide adenylyltransferase. purified NadD enzyme, colorimetric absorbance read-out. inhibition, % at 20 µM. hit rate 0.78% among 360,000; in the data active = inhibition above about 26%
DAGLB inhibitor = diacylglycerol lipase beta (human) inhibition. Q8NCG7. HEK293T DAGLB membrane lysate, EnzChek fluorogenic substrate. inhibition, % at 5.17 µM. hit rate 0.059% among 340,000. AID 504411; in the data active = inhibition above about 34%;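 also: 0% = enzyme with vehicle and 100% = wells lacking enzyme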
ARNT TACC3 PPI = ARNT/TACC3 interaction disruption | hit rate 0.66% among 390,000 | AID 623870 | AlphaScreen His-ARNT PAS-B/GST-TACC3 binding, luminescence; TACC3 fragment carries E629A point mutation | inhibition, % at 9.99 µM;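 active = mean inhibition of replicates at least 50% and at least half of replicates each reaching 50%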;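 also: 0% = complete ARNT plus TACC3 wells and 100% = ARNT alone without TACC3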
Neddyl block = inhibitors of human cullin neddylation | P61081+Q13564 | TR-FRET cullin neddylation, biochemical | inhibition, % at 25 µM | hit rate 0.58% among 360,000 | AID 651699; in the data active = inhibition above about 36%
Target sequence (P61081 whole entry, looked up): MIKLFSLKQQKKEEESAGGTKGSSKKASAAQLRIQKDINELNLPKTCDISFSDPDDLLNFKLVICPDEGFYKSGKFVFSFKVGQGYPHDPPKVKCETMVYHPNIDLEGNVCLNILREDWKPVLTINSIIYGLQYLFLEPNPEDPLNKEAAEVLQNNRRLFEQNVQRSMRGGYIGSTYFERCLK
Target sequence (Q13564 whole entry, looked up): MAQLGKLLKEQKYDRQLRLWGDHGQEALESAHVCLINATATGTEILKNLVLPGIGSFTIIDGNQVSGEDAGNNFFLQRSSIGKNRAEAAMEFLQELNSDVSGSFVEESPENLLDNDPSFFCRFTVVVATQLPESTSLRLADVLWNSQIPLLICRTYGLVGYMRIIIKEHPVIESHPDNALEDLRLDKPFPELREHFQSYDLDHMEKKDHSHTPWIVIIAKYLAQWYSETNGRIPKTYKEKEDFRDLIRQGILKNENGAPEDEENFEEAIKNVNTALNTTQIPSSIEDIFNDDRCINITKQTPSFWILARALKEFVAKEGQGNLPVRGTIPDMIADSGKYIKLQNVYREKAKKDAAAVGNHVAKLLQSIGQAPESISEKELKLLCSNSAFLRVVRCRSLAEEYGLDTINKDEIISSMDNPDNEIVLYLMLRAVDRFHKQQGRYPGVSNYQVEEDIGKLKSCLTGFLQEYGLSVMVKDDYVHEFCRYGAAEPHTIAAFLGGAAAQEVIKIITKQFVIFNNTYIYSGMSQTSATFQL
HGIII-sPLA2 inh = Blocks human group III sPLA2 activity; Q9NZ20; hit rate 0.56% among 370,000; QFRET BODIPY PC-A2 liposome hydrolysis, fluorescence; inhibition, % at 12.2 µM;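 active = inhibition above mean plus 3 SD of compounds lying within the high and low control bounds, cut at about 19% in these data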;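 also: 0% = median of test compound wells and 100% = no enzyme DMSO wells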
The depositor's hits bear a star; · = not tested or not shown.

SMILES	NadD inh	DAGLB inhibitor	ARNT TACC3 PPI	Neddyl block	HGIII-sPLA2 inh
O=S(=O)(c1ccc(Cl)nc1)N1CCOCC1	2.9	1.3	22.3*	-7.2	7.2
Cc1ccc(C2=NN=C(NC(=O)CSc3nnc4c5ccccc5n(C)c4n3)SC2)cc1	82.4*	-40.2	-10.0	-25.2	·
Cc1noc(C)c1NC(=O)N(C)C[C@H]1Oc2ccc(NC(=O)Cc3cn(C)c4ccccc34)cc2C(=O)N([C@H](C)CO)C[C@@H]1C	·	·	-16.3	·	·
CCC(=O)N1CCCCN2[C@@H](CO)[C@@H](c3ccc(C#Cc4cccnc4)cc3)[C@@H]2C1	·	·	-7.6	·	·
Cc1cc(C)cc(NC(=S)N2CCN(c3ccc(F)cc3)CC2)c1	3.5	-1.6	-3.3	-6.6	11.3
Fc1ccc2[nH]c3c(N4CCc5ccccc5C4)ncnc3c2c1	20.1	·	·	45.1*	-0.4
CCS(=O)(=O)C1=NN2C(=N)/C(=C\c3ccc(OCCOc4cccc(OC)c4)c(OC)c3)C(=O)N=C2S1	18.3	5.7	1.4	-10.0	-9.3
CC(=O)N(C1=C(N)C(=O)c2ccccc2C1=O)c1ccccc1	-5.2	9.2	12.1*	-47.0	12.2
C/C=C/c1ccc2c(c1)O[C@@H](CN(C)C(=O)CN(C)C)[C@H](C)CN([C@H](C)CO)S2(=O)=O	·	·	-1.3	·	·
Cc1ccnc(SCc2cc(=O)c(OC(=O)c3ccc([N+](=O)[O-])cc3)co2)n1	·	·	·	·	15.8
Cc1cc(=O)c2c([nH]1)c(C)cc1[nH]c(C)c(C)c12	3.2	-4.2	-0.3	42.9*	8.4
CC(C)C(=O)Nc1ccc2nn(-c3ccc(F)cc3)nc2c1	-9.6	-6.8	-0.8	·	·
O=C(C[C@@H]1CC[C@@H](NS(=O)(=O)c2cccc(F)c2)[C@@H](CO)O1)N1CCCCC1	·	·	-6.8	·	·
N#CC1=C(N)OC2=C(C(=O)CC(c3ccccc3)C2)C1c1ccoc1 (configuration not stated)	0.8	-3.5	-3.1	-0.6	-5.3
O=C(C[C@@H]1CC[C@H]2[C@@H](COC[C@@H](O)CN2Cc2ccccc2F)O1)N[C@@H]1CCN(Cc2ccccc2)C1	·	·	1.5	·	·
C[C@H](CO)N1C[C@H](C)[C@@H](CN(C)Cc2ccc(Cl)c(Cl)c2)Oc2c(NC(=O)c3nc4ccccc4s3)cccc2C1=O	·	·	-3.3	·	·
O=C1C(Cl)=C(NCCN2CCOCC2)C(=O)c2ccccc21	-7.7	2.8	65.9*	-75.9	1.1
COc1ccc(OC)c(/C=C/C(=O)NC2=NCCS2)c1	-5.8	1.9	-4.8	41.7*	-4.4
C=CCNC(=S)N/N=C/c1ccc(N(CC)Cc2ccccc2)cc1	4.0	3.7	-5.0	56.3*	8.6
O=C(NN=Cc1ccccc1O)C(O)c1ccccc1 (configuration not stated)	-2.9	-1.0	43.4*	·	-4.6
Cn1c2ccc(F)cc2c2nnc(SCC(=O)Nc3cccc(O)c3)nc21	0.5	2.2	8.8	-30.4	-5.6
Cc1ccnc2c1ccc1cccnc12	3.2	-0.4	63.2*	-9.5	4.9
CN1CCN(C(=O)C[C@H]2C[C@H]3c4cc(NC(=O)Nc5ccc(F)cc5)ccc4O[C@H]3[C@H](CO)O2)CC1	·	·	-4.4	·	·
c1cnc2c(c1)ccc1cccnc12	1.0	-1.0	64.7*	-8.0	5.6
COc1cccc(-c2cc(C(=O)Nc3ccccc3SC)no2)c1	-4.1	-16.5	0.8	·	-3.1
SMILES	NadD inh	DAGLB inhibitor	ARNT TACC3 PPI	Neddyl block	HGIII-sPLA2 inh
CC(C)NC(=O)N(C)C[C@H]1Oc2cc(C#CC(C)(C)O)ccc2S(=O)(=O)N([C@@H](C)CO)C[C@@H]1C	·	·	-4.5	·	·
O=C(C[C@@H]1CC[C@@H](NC(=O)c2cccc(F)c2)[C@H](CO)O1)NCCN1CCCC1	·	·	17.3	·	·
Cc1ccc(C)c(S(=O)(=O)Nc2cc(SCC(=O)O)c(O)c3ccccc23)c1	13.8	2.7	54.1*	-18.4	·
CCn1c(C)cc(/C=C2\NC(=O)N(CC(=O)Nc3cccc(C)c3)C2=O)c1C	43.3*	2.1	-4.9	27.3	-18.6
C[C@H](NC(=O)c1ccco1)C(=O)Nc1nc(-c2ccccn2)cs1	0.5	-1.2	68.2*	4.9	3.1
COc1ccc(/C=N/Nc2cc(C)nc3c(C)cccc23)cc1	-4.3	2.8	6.7	51.9*	-21.8
CSc1cccc(-n2cc(-c3ccc4c(c3)OCO4)[nH]c2=O)c1	38.6*	2.4	-3.3	-6.0	·
Oc1c(C(Nc2cccc(C(F)(F)F)c2)c2cccnc2)ccc2cccnc12 (configuration not stated)	15.9	8.7	20.8	40.4*	5.7
CCn1c(C)nc2cc(C(=O)N/N=C/c3cccc(OC)c3O)ccc21	-2.0	3.8	40.4*	-4.2	-12.5
CCCCCCCCCC[n+]1cccc2c3ccccc3ccc21	11.9	7.9	30.9	55.6*	6.3
C[C@H]1CN([C@@H](C)CO)C(=O)c2cc(-c3ccc(C#N)cc3)cnc2O[C@H]1CN(C)C(=O)c1ccccc1	·	·	-4.0	·	·
Cc1nn(-c2ccccc2)c(C)c1C(=O)Nc1nnc(-c2ccco2)o1	3.3	2.5	48.6*	6.9	-0.3
C[C@H](CO)N1C[C@H](C)[C@H](CN(C)C(=O)Cc2ccccc2)OCCCC[C@H](C)Oc2ccc(NS(=O)(=O)c3ccc(F)cc3)cc2C1=O	·	·	-12.9	·	·
C[C@@H]1CN([C@H](C)CO)C(=O)c2cc(NC(=O)CCCN(C)C)ccc2O[C@@H]1CN(C)S(=O)(=O)c1cccs1	·	·	-4.1	·	·
COc1cc([N+](=O)[O-])cc(/C=N/NC(=O)C(O)(c2ccccc2)c2ccccc2)c1O	17.4	6.7	29.6	-42.1	-5.2
CCC1CCCCN1S(=O)(=O)c1ccc(C(=O)Nc2nnc(-c3ccccc3Cl)o2)cc1 (configuration not stated)	42.5*	-0.2	·	-7.2	·
CCCNC(=O)c1cc2nc(-c3ccccc3)cc(C(F)(F)F)n2n1	-0.3	0.8	-1.7	44.8*	-0.9
Cc1cccc(NC(=O)CSc2ccc(-c3cccnc3)nn2)c1	-2.2	0.5	4.3	-8.3	-1.8
Cc1nc2ccccc2c(=O)n1/N=C/c1cc(Br)ccc1O	-2.1	-1.7	59.5*	16.7	0.8
COc1ccc2[nH]c3c(C)c4ccncc4c(C)c3c2c1	36.5*	-0.6	7.5	41.8*	-35.6
Cc1ccc(S(=O)(=O)/N=C2/C=C(Sc3ncn[nH]3)C(=O)c3ccccc32)cc1	50.1*	-12.9	31.7	-24.8	·
CCc1ccc(/C=C2/SC(=S)N(CC(=O)Nc3nc4ccccc4s3)C2=O)cc1	50.2*	5.1	-2.2	2.9	2.1
COc1ccc2oc(C(=O)OCC(=O)N(C)c3c(N)n(Cc4ccccc4)c(=O)[nH]c3=O)c(C)c2c1	2.9	3.0	-2.5	58.0*	-3.7
COc1cc(NC(=O)CSc2nnc(-c3cc(C)on3)o2)cc(OC)c1	-2.0	-3.4	-1.2	3.0	0.8
Cc1ccc(C(=O)NNC(=S)NC(=O)c2ccccc2)cc1	2.8	-4.7	15.6	38.9*	35.2*
COc1ccc2oc(C(=O)OCC(=O)N3CC(C)CC(C)C3)c(C)c2c1 (configuration not stated)	-7.2	-3.1	-2.1	60.5*	-5.1
CNC[C@@H]1Oc2ccc(NC(=O)Nc3ccccc3)cc2C(=O)N([C@H](C)CO)C[C@@H]1C	·	·	-6.5	·	·
N#C/C(=C\c1ccc(N2CCCC2)c([N+](=O)[O-])c1)c1nc2ccccc2[nH]1	31.5*	3.3	27.1	-37.2	-5.2
